# From PubChem
# SMARCA2 activ = SMARCA2 (BRM) function activators, primary screen, cell-based, luminescence, high throughput | activation, % at 9.1 µM | 1% of 370,000 active | MG213 cells, MMTV-luciferase reporter, dexamethasone, overnight; in the data active = activation above about 7.8%;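 note: 0% = vehicle wells and 100% = reference activator wells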
# esBAF inh = Bmi1 luciferase reporter increase in mESCs, primary screen, esBAF inhibitor project, mouse ES cells, Bmi1 luciferase knock-in, single point. reporter increase, % at 12.5 µM. 2% of 350,000 active. 24 h; 100% = twice the neutral-well signal; in the data active = activation above about 40%;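 note: 0% = median of the plate's neutral control wells and 100% = double that signal; a rise in the Bmi1 reporter signal indicates esBAF inhibition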
# Gli-Sufu antag = Gli-Sufu pathway antagonists, primary screen, luciferase luminescence, Sufu-KO-LIGHT cells, uHTS; AID 588413, 2011; inhibition, % at 5 µM; 0.74% of 340,000 active; Sufu-KO-LIGHT fibroblasts, Gli luciferase reporter luminescence;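 active = inhibition above about 55%, limit read from the data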;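 note: 0% = DMSO-treated cells and 100% = wells with medium but no cells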
# 697 NFkB inh = inhibitors of PMA/ionomycin-induced NF-kB reporter, 697 cells, primary screen, B-cell NF-kB inhibitor project, cell-based, luminescence, uHTS | 697 B-cell NF-kB luciferase reporter, 16 h | inhibition, % at 4 µM | 0.33% of 330,000 active | AID 435022, 2010; in the data active = inhibition above about 35%
# Jurkat NFkB inh = inhibitors of induced NF-kB luciferase reporter, primary screen, TCR NF-kB activation inhibitor project, cell-based, luminescence, uHTS; Jurkat, PMA/ionomycin-induced NF-kB luciferase reporter; inhibition, % at 4 µM; 0.53% of 330,000 active; AID 435003, 2010; in the data active = inhibition above about 50%
# SMARCA2 act conf = SMARCA2 (BRM) function activators, confirmation, cell-based, luminescence, triplicate. shares compounds with SMARCA2 activ. MG213 cells, MMTV-luciferase with dexamethasone, overnight; MG213 cells expressing E1A, Rb sequestered; DMSO wells 0%, reference activator 100%. activation, % at 9.1 µM. 30% of 3,500 active;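 active = activation above its plate's cutoff, the mean activation of tested wells plus 3 SD, cut at about 7.9% in these data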
# GAL4-VP16 Luc = GAL4-VP16 luciferase reporter activation, counter-screen for SMARCA2 (BRM) activator project, cell-based, pG5luc, luminescence, high throughput. shares compounds with SMARCA2 activ. activation, % at 9.1 µM. HEK293 GAL4-VP16 pG5luc reporter; scaled: DMSO wells 0%, SAHA wells 100%. 41% of 3,500 active;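 active = activation above the solvent-only control well mean plus 3 SD, averaged across control plates, cut at about 5.2% in these data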
# Numbers without * were called inactive; x = not tested or not shown. Rows were chosen to be rich in hits. Some 3.3% of all compounds tested hit in one or more screens of this group.
SMILES,SMARCA2 activ,esBAF inh,Gli-Sufu antag,697 NFkB inh,Jurkat NFkB inh,SMARCA2 act conf,GAL4-VP16 Luc
O=C(CSc1nc2ccc(NC(=O)CSc3nnnn3-c3ccccc3)cc2s1)Nc1ccccc1,1.0,x,-9.3,-5.6,11.2,x,x
N/C(=N/OC(=O)c1ccccc1Cl)c1nonc1N,7.7,x,5.3,-5.0,-10.6,x,x
COc1ccc2oc(=Nc3ccccc3)c(-c3nc4ccccc4[nH]3)cc2c1,11.1*,x,-81.8,-171.8,-88.2,1.9,9.8*
COc1ccc(C2=NN(S(C)(=O)=O)C(c3cccs3)C2)cc1 (configuration not stated),10.1*,x,-77.8,-107.8,-103.3,8.1*,6.5*
CCOc1ccc(CCN2C(=O)C3C4CCC(O4)C3C2=O)cc1OCC (configuration not stated),10.3*,-3.6,-6.2,5.4,-5.4,0.0,0.1
CN1OC[C@@H]2CN(C(=O)CCc3ccccc3)[C@H](c3ccc(-n4ccnc4)cc3)C[C@@H]21,-1.2,-3.5,x,x,x,x,x
COc1ccc(COC(=O)c2nc3nc(C)cc(C)n3n2)cc1F,8.2*,-3.3,-2.0,16.2,3.1,-2.1,0.3
Nc1ccc(C(=O)N/N=C\c2ccc(OC(=O)c3ccccc3Cl)cc2)cc1,3.5,13.4,-4.3,4.0,-3.8,x,x
O=S(=O)(c1cccc2cccnc12)N1CCc2ccccc21,2.5,4.2,1.4,3.6,-0.2,x,x
CCOC(=O)Cc1nn(Cc2ccc(Cl)cc2)c(=O)c2ccccc12,8.8*,-0.5,3.7,-13.4,-0.8,-4.0,1.1
Cc1ccc(NC(=O)c2cc([N+](=O)[O-])ccc2N2CCOCC2)cc1C,8.1*,x,1.9,-15.4,-0.8,-5.2,1.2
Cc1cc(NC(=O)CCN2C(=O)/C(=C/c3ccccc3Cl)SC2=S)no1,-0.5,x,-2.7,-0.4,17.9,x,x
CC(C)(C)c1nnc(NC(=O)c2ccc3c(c2)OCO3)s1,10.4*,x,-26.4,-143.2,-120.4,8.4*,6.4*
Cc1ccccc1C(=O)O/N=C(\N)c1cccc([N+](=O)[O-])c1,2.7,x,-3.1,-78.1,-92.8,x,x
CC1(O)C(c2ccccc2)=Nc2ccccc21 (configuration not stated),9.5*,34.0,x,x,x,11.9*,12.7*
COc1ccc(S(=O)(=O)N(C)C[C@@H]2Oc3ccc(NC(=O)NC4CCCCC4)cc3C(=O)N([C@@H](C)CO)C[C@@H]2C)cc1,x,1.2,x,x,x,x,x
COc1cccc(CNC(=O)C[C@@H]2CC[C@@H](NC(=O)C3CCC3)[C@@H](CO)O2)c1,x,1.0,x,x,x,x,x
Cc1cc(C(=O)CN2C(=O)NC(C)(CC(C)C)C2=O)c(C)n1-c1ccc2c(c1)OCO2 (configuration not stated),-4.8,20.3,7.1,-27.4,-15.3,x,x
CCOC(=O)c1csc(-c2ccc3c(c2)CCO3)n1,15.6*,x,-51.7,-134.4,-107.5,3.4,6.7*
Cn1cc(S(=O)(=O)Cc2ccc(F)cc2)c2ccccc21,8.2*,4.4,22.4,7.3,4.4,-3.0,-0.2
COCC(=O)Nc1ccc2c(c1)OC[C@H](C)N(C(=O)COC)C[C@@H](C)[C@@H](OC)CN(C)C2=O,x,0.5,x,x,x,x,x
O=C(N/N=C/c1cccnc1)c1ccccc1OCc1ccc(Cl)cc1,x,x,x,-3.5,8.7,x,x
C[C@H]1CN([C@@H](C)CO)C(=O)c2cccc(NC(=O)c3ccncc3)c2O[C@@H]1CN(C)S(=O)(=O)c1ccc(F)cc1,x,-3.9,x,x,x,x,x
O=c1c2c(nc3cc(-c4cccc(F)c4)[nH]n13)CCC2,12.5*,1.4,-61.8,-88.7,-19.6,8.0*,11.7*
O=C(/C=C/c1ccc(-c2ccccc2)o1)c1ccccc1,11.8*,x,-1.2,-8.9,8.8,20.5*,4.9
SMILES,SMARCA2 activ,esBAF inh,Gli-Sufu antag,697 NFkB inh,Jurkat NFkB inh,SMARCA2 act conf,GAL4-VP16 Luc
CC=Cc1ccc2n(c1=O)C[C@H]1[C@H](CO)[C@@H](C(=O)NCCc3ccccc3)N(C(=O)CC)[C@@H]21 (mixture of isomers),x,1.0,x,x,x,x,x
COCCNS(=O)(=O)c1ccc(F)c(OC)c1,13.9*,2.6,-4.2,2.4,-14.2,-1.5,0.9
O=C(O)[C@@H]1[C@@H]2C[C@@H]2CN1c1ncccc1[N+](=O)[O-],9.9*,-0.6,1.5,-4.9,-8.0,1.6,0.2
CN1OC[C@@H]2CN(C(=S)NCCc3ccccc3)[C@H](c3ccc(-n4ccnc4)cc3)C[C@@H]21,8.4*,-2.4,x,x,x,0.8,0.5
C/C(=N\NC(=O)c1ccccc1OCc1ccc(F)cc1)c1ccccn1,17.3*,-0.4,46.8,-79.7,37.1,-15.1,7.6*
CC(=O)CC1OC(=O)C(Br)=C1NCc1ccccc1 (configuration not stated),12.8*,-9.2,10.3,-33.3,39.2,-4.2,2.6
C[C@@H]1CN([C@H](C)CO)C(=O)Cc2cc(NC(=O)c3ccncc3)ccc2O[C@H]1CN(C)S(=O)(=O)c1cn(C)cn1,x,1.6,x,x,x,x,x
Cc1cc(C)cc(NC(=O)/C=C/c2ccc([N+](=O)[O-])s2)c1,8.8*,x,12.3,x,x,4.0,0.4
CN1/C(=C\C(=O)COC(=O)c2ccco2)C(C)(C)c2ccccc21,-0.1,-1.9,11.8,7.9,5.8,x,x
CCCN(C)C[C@H]1OCCCC[C@@H](C)Oc2ccc(NC(=O)CCC(F)(F)F)cc2C(=O)N([C@@H](C)CO)C[C@H]1C,x,1.3,x,x,x,x,x
O=C(Nc1ccc(-c2cn3ccccc3n2)cc1)c1cccs1,8.1*,x,-47.0,-39.0,-78.2,28.2*,13.6*
CC(=O)Nc1ccc2nc(-c3ccccc3)cn2c1,8.8*,x,-79.2,-161.4,-102.0,9.4*,7.6*
COC(=O)C1=C(C)OC(N)=C(C#N)C1c1c(C)nn(-c2ccccc2)c1Cl (configuration not stated),11.3*,1.6,8.5,3.8,0.4,-0.6,1.1
CC1CN(C(=O)CSc2nc(-c3ccc(F)cc3)cs2)CC(C)O1 (configuration not stated),-1.9,-4.4,-20.6,9.9,-7.9,x,x
Cc1ccc(-c2csc3nc[nH]c(=S)c23)cc1,-2.9,x,2.2,6.1,1.8,x,x
COc1ccc(S(=O)(=O)N2C[C@H](O)COC[C@H]3O[C@@H](CC(=O)NCCN4CCCCC4)CC[C@@H]32)cc1,x,-0.6,x,x,x,x,x
CCC(C)c1ccc(N(C(=O)c2ccco2)C(C(=O)NC2CCCC2)c2cccnc2)cc1 (configuration not stated),8.1*,86.0*,-5.2,-14.2,-33.3,3.8,5.2*
O=C(CC1CC1)N[C@@H]1CC[C@H](CCNS(=O)(=O)c2ccc(F)cc2)O[C@@H]1CO,x,-6.0,x,x,x,x,x
O=C(/C=C\NCC(=O)c1ccccc1)c1ccc(F)cc1,x,x,-4.9,1.9,-9.5,x,x
